Screening data as filed in PubChem BioAssay.
Dicer processing: inhibitors of human Dicer processing of pre-microRNA | Q9UPY3 | cat-ELCCA pre-miR-21 Dicer processing, chemiluminescence; active compounds read high | z-score at 25 µM | actives 6% (n = 47,000); in the data active = z-score above about 3, passing the limit was not always enough;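 note: plate controls were vehicle for no effect and no enzyme for full effect; higher signal means more uncleaved substrate so more Dicer inhibition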
An asterisk follows results filed as active. Many of the other results were omitted from the sample, so hits are more common in it than they were.

SMILES	Dicer processing
COc1ccc2c(c1)[C@@H]1C=CC[C@@H]1[C@H](c1ccc(C(=O)O)cc1)N2	4.2*
O=C1Nc2ccccc2/C1=C/c1cnc(-c2ccccc2)[nH]1	3.3*
c1ccc2oc(-c3ccc(-c4nc5ccccc5o4)cc3)nc2c1	2
C=CCn1c(=S)sc2c(Sc3nnc(-c4ccncc4)n3C)ncnc21	-0.02
COCc1cc(=O)[nH]c(/N=C(\N)Nc2ccccc2SC)n1	1.8
Cc1cc(C)c(C#N)c(Nc2ccccc2C)n1	0.71
CCOC(=O)c1c(COc2ccccc2)oc2ccc(O)cc12	1.5
CCOC(=O)c1c(NC(=O)C(=O)c2c[nH]c3ccccc23)sc2c1CCCC2	0.62
Cc1onc(-c2ccccc2Cl)c1NC(=O)O/N=C(\N)c1ccc(Cl)cc1	0.89
CN1c2ccccc2C(=O)/C(=C\Nc2cccnc2)S1(=O)=O	-0.27
O=C(Nc1ccc(Br)cc1)c1csc2c1CCCC2	0.17
Cn1[nH]c(=O)cc1C(=O)N/N=C/c1ccccc1	3.1*
Cc1ccc(/C(O)=C2\C(=O)C(=O)N(CCCn3ccnc3)C2c2ccncc2)cc1 (configuration not stated)	-3.1
COc1ccc(OC)c(C2Oc3ccccc3C3CC(c4ccccc4O)=NN32)c1 (configuration not stated)	6*
CC(=O)c1nnn(-c2cc(C(F)(F)F)ccc2Cl)c1C	1.5
Clc1ccccc1CN1CCN(CC2CC3C=CC2C3)CC1 (configuration not stated)	0.88
O=C(NCc1ccc(S(=O)(=O)NCc2cc(F)cc3c2OCOC3)s1)c1ccc(Cl)cc1	0.28
CN(C1CCCCC1)S(C)(=O)=O	0.2
O=C(CSc1nnc(-c2ccco2)c(-c2ccco2)n1)Nc1cnc2ccccc2c1	-0.92
CCN1C(=O)C2(/C(=C(/O)c3ccc(OC)c(C)c3)C(=O)C(=O)N2CCN(C)C)c2ccccc21 (configuration not stated)	-4
COC(=O)C1=C(C)Nc2nnnn2C1c1cc(Br)ccc1OC (configuration not stated)	-0.18
S=C(NCc1cccs1)NNc1c(Cl)cncc1Cl	-0.08
Cc1cc(C)n(-c2c(Cl)cc(Cl)cc2Cl)n1	0.36
Cn1c(NCC(O)CO)nc2c1c(=O)n(Cc1ccccc1Cl)c(=O)n2C (configuration not stated)	0.33
COc1ccc(-c2cc3ncc4c(n3n2)-c2ccccc2OC4)cc1	-0.77
SMILES	Dicer processing
Cc1cc(C)c2c(N)c(S(=O)(=O)Cc3ccccc3)sc2n1	4.1*
CC(C)CN=C1NS(=O)(=O)c2ccccc21	2.4
Cc1c(C(=O)Cc2c(O)c3ccccc3oc2=O)sc2nc(C(F)(F)F)nn12	3
Cc1ccc(C(=O)/C=C/Sc2nc3ccc(C)cc3[nH]2)cc1	1.1
O=C1c2oc3ccccc3c(=O)c2C(c2cccc(O)c2)N1Cc1ccc2c(c1)OCO2 (configuration not stated)	1
Cc1cc(NCCCCO)n2c(nc3ccccc32)c1C#N	0.91
CC1=C(C(=O)OCC2CCCO2)C(c2ccccc2C)C2=C(CC(C)(C)CC2=O)N1 (configuration not stated)	-0.02
COc1ccc(C2CC(=O)C3=C(C2)Nc2ccccc2NC3c2ccc(Cl)cc2)cc1OC (configuration not stated)	2.4
O=C(NC(=S)Nc1ccccc1Cl)c1ccccc1	2.7
Cc1cc2n(n1)C(c1ccc(N3CCOCC3)cc1)Nc1ccccc1-2 (configuration not stated)	-0.05
COC(=O)C1=C(C(=O)OC)SC(=C2C(=S)C(C)(C)Nc3ccc(OC)cc32)S1	-0.25
CN(/N=C/C=N/Nc1ccccc1)c1ccccc1[N+](=O)[O-]	0.25
Cc1cccc(Cn2c(=O)oc3ccc(C)cc32)c1	-0.24
CC1CCN(Cc2nc3c(c(=O)n(C)c(=O)n3C)n2CC(=O)C(C)(C)C)CC1	0.28
CCOC(=O)CN1C(=O)C(O)(CC(=O)c2cc(C)ccc2C)c2ccccc21 (configuration not stated)	1.1
CC1CCc2c(sc3nnn(CC(=O)NC4CCCCC4)c(=O)c23)C1 (configuration not stated)	-0.09
c1ccc(C2CN(Cc3ccco3)C(c3ccccc3)O2)cc1 (configuration not stated)	3.5*
Cc1ccc(-c2nnc(Nc3ccc(O)cc3)c3ccccc23)cc1S(=O)(=O)N(C)C	2.4
O=C1C(=O)N(CCCN2CCOCC2)C(c2cccnc2)/C1=C(\O)c1ccc(Br)cc1 (configuration not stated)	1.9
O=C(NCC1CC1)Nc1ccc2c(c1)CCO2	1
N#Cc1c(N)nc2c(c1-c1cccnc1)CCCC2	-0.72
CCCOC(=O)C1=C(C)NC2=C(C(=O)CC(C)(C)C2)C1c1ccc(CC)cc1 (configuration not stated)	-0.73
O=C1c2cccnc2C(=O)N1c1cccc(-c2nc3ccccc3o2)c1	2.7
CCOc1ccc(N2C(=O)CC(NC3CCN(c4ccc(S(=O)(=O)CC)cc4)CC3)C2=O)cc1 (configuration not stated)	0.24
FC(F)(F)c1cc(-c2cccs2)nc2cc(-c3ccco3)nn12	3.5*
SMILES	Dicer processing
O=C(O)CCCC(=O)N1CCN(c2nc(-c3ccccc3)c3cc(Br)ccc3n2)CC1	0.89
CCOc1ccc(C2c3c(oc4ccc(F)cc4c3=O)C(=O)N2CC2CCCO2)cc1OC (configuration not stated)	-0.81
CC(C)CC(NC(=O)c1ccco1)C(=O)O (configuration not stated)	5.2*
CCOc1ccc(-c2nc3n(n2)C(c2ccc(OC)cc2)C2=C(CC(C)(C)CC2=O)N3)cc1 (configuration not stated)	1.4
O=C1CC(c2cccc(Cl)c2)Cc2nc(N3CCc4ccccc43)ncc21 (configuration not stated)	-0.39
COCCOC(=O)C1=C(C)NC2=C(C(=O)CCC2)C1c1ccccc1Br (configuration not stated)	0.47
OC(CN1CCN(c2nc3ccc(Cl)cc3s2)CC1)CN1CCCN(c2ncc(C(F)(F)F)cc2Cl)CC1 (configuration not stated)	-0.02
CCOC(=O)c1ccc2c(c1)C1C=CCC1C(c1ccc(Br)cc1)N2 (configuration not stated)	5.6*
CCOC(=O)c1ncn(Cc2ccccc2)c1N	3.4*
CCC(CO)NC(=S)Nc1ccc(C)c(Cl)c1 (configuration not stated)	-9.1
CCSc1nc2ccccc2n1CC(N)=O	6.7*
Nc1n[nH]c(-c2ccccc2)c1Br	-7.8
O=C1/C(=C/c2cccs2)CCCc2ccccc21	0.41
Cc1ccc(C2CC(C(F)(F)F)n3nc(C(=O)N4CCCCC4)c(Cl)c3N2)cc1 (configuration not stated)	0.49
CCCCCCCC1C(=O)N(S(=O)(=O)c2ccccc2Cl)N=C1C (configuration not stated)	35
COc1ccc(-c2cc(C(=O)O)c3ccccc3n2)c(OC)c1	4.5*
O=C(CN1C2=NCCCN2c2ccccc21)c1ccc(Br)cc1	4*
COc1ccc(-c2c(C)oc3cc(OC(C)C(=O)O)ccc3c2=O)cc1OC (configuration not stated)	1.3
CSc1nc(-c2ccccc2)nc(Sc2cccc(C(F)(F)F)c2)c1C#N	26*
COc1ccc(OC)c(C2SCCN2S(=O)(=O)c2cccc(C)c2)c1 (configuration not stated)	-0.76
Cc1onc(-c2c(Cl)cccc2Cl)c1NC(=O)SCc1c(Cl)cccc1Cl	-0.69
FC(F)(F)c1ccc(-c2n[nH]c(=S)o2)cc1	0.29
COc1ccc(C2c3c(ccc4ccccc34)OC23C(=O)C=Cc2ccccc23)cc1 (configuration not stated)	-0.44
Cc1cc(C)nc(SCC(=O)Nc2ncccn2)n1	1.1
O=C1c2ccccc2C(=O)C1c1ccc2ccccc2n1	0.48
O=C(O)c1cc(-c2ccccn2)nc2ccccc12	-0.85
Cc1cccc(C)c1C(=O)NC(=O)Nc1c(F)cc(F)cc1F	56*
O=C(OC(Cc1ccccc1)C(F)(F)F)c1ccc(Cl)cc1Cl (configuration not stated)	-0.27
CC(C)(C)Nc1c([N+](=O)[O-])c(=O)sc2ccccc12	-0.95
